This note sets out measurements from PubChem BioAssay (NCI).

This is part of a sample that, as a whole, favours compounds with a hit. Of some 83,000 tested, about 20% had one in any assay.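 Percent growth is the endpoint: 0 to 100 indicates growth inhibition (40 means 60% inhibition), 0 means no net growth, and negative values indicate cell death.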 Unmarked numbers belong to inactive results. Active and inactive are the calls of the source. The calls were made as follows: active = growth percent below 10; inactive = the rest.

Test systems include NCI-H23 lung; NCI-H226 lung; NCI-H322M lung; HOP-62 NSCLC; NCI-H460 lung; HOP-92 NSCLC; NCI-H522 lung; A549/ATCC NSCLC; 786-0 renal; COLO 205 colon; DU-145 prostate; K-562 leukemia; MALME-3M melanoma; MDA-MB-231 breast; RXF 393 renal; SF-268 CNS; SF-295 CNS; SF-539 CNS; UACC-257 melanoma; M14 melanoma.
Holding throughout (test): NCI-60 one-dose screen, 48 h (100 = growth as untreated, 0 = no growth, -100 = all killed)
Conditions in all cases: 10 µM unless noted

For `CC(Nc1ncnc2ccc(-c3cnc(N)nc3)cc12)c1ccccc1` (stereo not given), the growth with NCI-H23 lung was 50.3%; in the test with NCI-H226 lung it was 20.6%; in the test on NCI-H322M lung, 2.74% (active); in the test on HOP-62 NSCLC it was 31.2%; in the test on NCI-H460 lung, 35.1%; with HOP-92 NSCLC, -0.545% (active). Further, the growth in the test on NCI-H522 lung was 11.9%; in the test on A549/ATCC NSCLC, 32.7%; with 786-0 renal it was 23.7%; in the test with COLO 205 colon, 49.6%; in the test on DU-145 prostate it was 25.1%; in the test on K-562 leukemia, 44.5%. The growth in the test with MALME-3M melanoma was 28.9%; in the test on MDA-MB-231 breast, 25.4%; in the test with RXF 393 renal, -2.14% (active); with SF-268 CNS, 40.9%; with SF-295 CNS, 29.6%; in the test on SF-539 CNS, 23.4%. Besides, the growth with UACC-257 melanoma is 77.2%; with M14 melanoma, 48.3%.

Turning to `Clc1cccc(/C=N/Nc2nc(N/N=C/c3cccc(Cl)c3)nc(N3CCCCC3)n2)c1`, the growth in the test with NCI-H23 lung is 97.8%; in the test with NCI-H226 lung, 82%; in the test on NCI-H322M lung, 101%; in the test with HOP-62 NSCLC it was 104%; in the test on NCI-H460 lung, 96.5%; in the test with HOP-92 NSCLC it was 108%. Also, the growth in the test on NCI-H522 lung is 88.3%; with A549/ATCC NSCLC, 86.3%; with 786-0 renal, 95.2%; with COLO 205 colon, 102%; with DU-145 prostate, 94.6%; in the test with K-562 leukemia, 83%. The growth was 109% in the test on MALME-3M melanoma; 116% in the test with MDA-MB-231 breast; 93.4% in the test with RXF 393 renal; 92% in the test on SF-268 CNS; 93% in the test with SF-295 CNS; 105% in the test on SF-539 CNS. The growth with UACC-257 melanoma is 111%; in the test on M14 melanoma, 95.3%.

`CCCCc1nc2c(N)nc3ccccc3c2n1Cc1cccc(CN)c1`: the growth in the test on NCI-H23 lung was 72.6%; with NCI-H226 lung, 87.1%; with NCI-H322M lung it was 81.2%; with HOP-62 NSCLC, 57.3%; in the test on NCI-H460 lung it was 19.7%; in the test with HOP-92 NSCLC, -0.82% (active). In addition, the growth in the test on NCI-H522 lung is 72.7%; in the test with A549/ATCC NSCLC, 69.5%; in the test with 786-0 renal, 66.7%; in the test with COLO 205 colon, 44%; in the test on DU-145 prostate it was 60.2%; in the test on K-562 leukemia it was 3.82% (active). Moreover, the growth in the test with MALME-3M melanoma is 22.6%; in the test with MDA-MB-231 breast it was 57.3%; with RXF 393 renal, 47.6%; in the test on SF-268 CNS it was 48.7%; in the test with SF-295 CNS, 55.8%; in the test with SF-539 CNS, 5.63% (active). The growth with UACC-257 melanoma was -62.3% (active); in the test with M14 melanoma, -89.2% (active).

With `CC(=O)N1N=C(c2cc3ccccc3oc2=O)CC1c1cn(-c2ccccc2)nc1-c1ccc(C)cc1` (stereo not given), the growth in the test with NCI-H23 lung was 100%; in the test on NCI-H226 lung, 94.8%; with NCI-H322M lung, 101%; in the test with HOP-62 NSCLC, 93%; in the test with NCI-H460 lung, 104%; in the test on HOP-92 NSCLC it was 105%. Further, the growth with NCI-H522 lung is 97.4%; in the test on A549/ATCC NSCLC, 97.3%; in the test on 786-0 renal it was 103%; with COLO 205 colon, 103%; in the test on DU-145 prostate it was 103%; in the test on K-562 leukemia, 103%. Moreover, the growth in the test with MALME-3M melanoma was 92.3%; with MDA-MB-231 breast, 94.4%; in the test with RXF 393 renal, 98.8%; with SF-268 CNS it was 98.7%; in the test on SF-295 CNS, 100%; in the test on SF-539 CNS it was 90.1%. Besides, the growth was 99.4% in the test on UACC-257 melanoma and 101% in the test with M14 melanoma.

With `CC(C)(C)OC(=O)Nc1ccc(-c2cccc(Oc3ccc4nnc(Cl)n4n3)c2)cc1`, the growth with NCI-H23 lung is 69.7%; in the test with NCI-H226 lung it was 66.4%; in the test on NCI-H322M lung it was 101%; in the test with HOP-62 NSCLC it was 104%; with NCI-H460 lung, 82.4%; in the test with HOP-92 NSCLC, 42.3%. The growth is 64.9% in the test on NCI-H522 lung; 85.6% in the test with A549/ATCC NSCLC; 81.9% in the test with 786-0 renal; 88.5% with COLO 205 colon; 82.7% with DU-145 prostate; 31.2% in the test on K-562 leukemia. The growth in the test on MALME-3M melanoma was 106%; in the test with MDA-MB-231 breast, 83.8%; in the test on RXF 393 renal, 89.8%; with SF-268 CNS, 104%; in the test with SF-295 CNS, 84.1%; with SF-539 CNS, 92.7%. Further, the figures for the growth in the test with UACC-257 melanoma and in the test on M14 melanoma were 87.1% and 65.9%, respectively.

As for `CN1CCN(Cc2ccc(NC(=O)c3cncc(C#Cc4cnc5ccc(OCC(F)F)nn45)c3)cc2C(F)(F)F)CC1`, the growth is -51.2% (active) with NCI-H23 lung; -62.6% (active) with NCI-H226 lung; -35.4% (active) in the test with NCI-H322M lung; -76.6% (active) in the test with HOP-62 NSCLC; -85% (active) with NCI-H460 lung; -30.7% (active) with HOP-92 NSCLC. Moreover, the growth was -75.9% (active) in the test on NCI-H522 lung; -61.6% (active) in the test on A549/ATCC NSCLC; -90.3% (active) in the test with 786-0 renal; -87.7% (active) with COLO 205 colon; -85.8% (active) in the test with DU-145 prostate; 0.0269% (active) in the test with K-562 leukemia. Further, the growth was -86.2% (active) with MALME-3M melanoma; -66.7% (active) in the test with MDA-MB-231 breast; -81% (active) in the test on RXF 393 renal; -56.6% (active) in the test on SF-268 CNS; -76.6% (active) with SF-295 CNS; -90.6% (active) in the test on SF-539 CNS. Also, the growth in the test on UACC-257 melanoma was -33.7% (active); in the test on M14 melanoma, -89% (active).

With `C=C(C)[C@@H]1CC[C@]2(COP(=O)(OCC)OCC)CC[C@]3(C)[C@H](CC[C@@H]4[C@@]5(C)CC[C@H](OP(=O)(OCC)OCC)C(C)(C)[C@@H]5CC[C@]43C)[C@@H]12`, the growth is 13.5% with NCI-H23 lung; 28.3% in the test on NCI-H226 lung; 59.6% with NCI-H322M lung; 63.5% with HOP-62 NSCLC; 22.3% in the test on NCI-H460 lung; 42.2% in the test on HOP-92 NSCLC. Besides, the growth in the test on NCI-H522 lung was 35.5%; with A549/ATCC NSCLC, 28.4%; with 786-0 renal, 72.8%; in the test on COLO 205 colon, 44.2%; in the test on DU-145 prostate it was 69.7%; with K-562 leukemia it was 19.6%. The growth with MALME-3M melanoma was 50.8%; with MDA-MB-231 breast, 50.7%; in the test with RXF 393 renal, 45.3%; in the test with SF-268 CNS, 64.6%; in the test with SF-295 CNS, 14.6%; in the test with SF-539 CNS, 70.5%. The growth is 46.8% in the test with UACC-257 melanoma and 51.6% with M14 melanoma.
